The panel holds about 83,000 compounds, 20% with a hit somewhere; the sample as a whole holds those more often.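 Treatment: one concentration, 48 hours, 96-well format. Scoring: percent growth, with anything below 10 considered active.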 Activity calls are given as the source filed them.
The compounds below were run on HL-60(TB) leukemia (assay: NCI-60 one-dose screen, 48 h (100 = growth as untreated, 0 = no growth, -100 = all killed)). Details: 10 µM unless noted.

SMILES | growth
O=C(NNc1nc2cc(F)c(F)cc2n2cccc12)c1ccncn1 | 0.0559% (active)
COc1ccc(N2C(=O)c3cc(OC)c(OC)cc3NC2SCc2ccccc2)cc1 (stereo not drawn) | 110% (inactive)
CCn1c2ccc(/C=N/NS(=O)(=O)CCN(C)C)cc2c2cc(/C=N/NS(=O)(=O)CCN(C)C)ccc21 | 103% (inactive)
COc1ccc(S(=O)(=O)NCCCNc2nccc(-c3[nH]c(-c4ccccc4)nc3-c3ccc(Cl)c(O)c3)n2)cc1 | 43.2% (inactive)
COc1ccc(N2CCN(C(=O)CSc3ccc(-c4nc5cc(C)c(C)cc5[nH]4)cn3)CC2)cc1 | 29.4% (inactive)
c1ccc2c(NCCCn3ccnc3)c3oc4ccccc4c3nc2c1 | -1.2% (active)
NC(N)=Nc1ccc(Oc2cccc(NC(N)=Nc3ccc(Br)c(C(F)(F)F)c3)c2)cc1 | 17.6% (inactive)
COc1ccc(-n2c(/C=C3\C(=O)Nc4ccccc43)ccc2CO)cc1 | 92.7% (inactive)
Cc1ccc(-c2cc3nc(C(Cl)Cl)nc(C)n3n2)cc1 | 107% (inactive)
Cc1cc(=O)n2nc(-c3cn(C)c4ccc(Cl)cc34)sc2n1 | 92.5% (inactive)
CN1CCN(Cc2ccc(NC(=O)c3cncc(C#Cc4cnc5[nH]ncc5c4)c3)cc2C(F)(F)F)CC1 | 8.94% (active)
N[C@@H](Cc1cn(-c2ccnc3ccccc23)nn1)C(=O)O | 110% (inactive)
C=C(C)[C@@H]1CC[C@]2(COCCCNCCCN)CC[C@]3(C)[C@H](CC[C@@H]4[C@@]5(C)CC[C@H](O)C(C)(C)[C@@H]5CC[C@]43C)[C@@H]12 | -28.1% (active)

— PubChem BioAssay (NCI)
